Test results: article PMC10668032, “Altered binding affinity of SIX1-Q177R correlates with enhanced WNT5A and WNT pathway effector expression in Wilms tumor”
In all, about 33,000 sequences were measured (“e-score”: median about -0.053, highest 2% from about 0.38 on). The sample as a whole holds a higher share of the highest values than the screen did.

Molecular target: T1, SIX1 homeodomain (reference allele) (human, UniProt Q15475 108-198)
T1 sequence: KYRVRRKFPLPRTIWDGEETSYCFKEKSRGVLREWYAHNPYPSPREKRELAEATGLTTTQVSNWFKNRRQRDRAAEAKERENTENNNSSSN
Test: universal protein binding microarray; Universal all-10-mer PBM (8x60K, AMADID 030236), 300 nM GST-tagged protein, Alexa Fluor 488 anti-GST; buffer, salt, pH and temperature not stated (as in Berger); high values mean tight binding
Conditions: protein: ivt; tags: N-terminal GST; dsDNA, one strand shown
Summary of the method: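 Duplicate protein binding microarrays (universal 'all 10-mer', 8×60K format) were incubated with GST-tagged homeodomains at 300 nM final concentration. Binding was quantified as 8-mer E-scores with the Universal PBM Analysis Suite.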

| Sequence | binding signal |
| --- | --- |
| GCGGGATA | 0.3486 ± 0.00158 E-score |
| CGATATAG | 0.362 ± 0.0306 E-score |
| CCCGGGTA | 0.228 ± 0.0421 E-score |
| CGAGTATC | 0.435 ± 0.0231 E-score |
| AATGGATA | 0.354 ± 0.0168 E-score |
| GTTATACA | 0.151 ± 0.064 E-score |
| GAAGATCA | 0.196 ± 0.071 E-score |
| AATACGAC | 0.18 ± 0.0741 E-score |
| GTGTAGTA | 0.185 ± 0.0109 E-score |
| AACACCCG | 0.304 ± 0.00694 E-score |
| ATACGAAA | 0.226 ± 0.0116 E-score |
| CCGGATAG | 0.361 ± 0.0142 E-score |
| AATCCGCT | 0.191 ± 0.0498 E-score |
| CGCGGATA | 0.3882 ± 0.00207 E-score |
| CGATCCGC | 0.418 ± 0.0398 E-score |
| AATCCGAT | 0.3407 ± 0.0025 E-score |
| GGTGGATA | 0.362 E-score |
| CTCAGATA | 0.31 ± 0.032 E-score |
| TATTGAGA | 0.237 ± 0.0198 E-score |
| ATCGTCAC | 0.279 ± 0.00711 E-score |
| ATACTGGA | 0.325 ± 0.00489 E-score |
| ATCCCCAT | 0.295 ± 0.0355 E-score |
| TATCCAAA | 0.297 ± 0.0104 E-score |
| CACTATCG | 0.211 ± 0.013 E-score |
| AAGATATA | 0.28 ± 0.0929 E-score |

| Sequence | binding signal |
| --- | --- |
| AAGATCGC | 0.211 ± 0.00754 E-score |
| CAAGATAC | 0.349 ± 0.0341 E-score |
| TACGGATA | 0.401 ± 0.0137 E-score |
| TGGATACA | 0.351 ± 0.0427 E-score |
| ATACGCAG | 0.314 ± 0.0177 E-score |
| CAGTATCC | 0.39 ± 0.0154 E-score |
| CCCCGCCA | 0.161 ± 0.0538 E-score |
| CTATATCC | 0.366 ± 0.00388 E-score |
| AAAGATAC | 0.365 ± 0.0561 E-score |
| CCCGATAC | 0.438 ± 0.0253 E-score |
| ATAGTGAT | 0.32 ± 0.0209 E-score |
| ACGGATTC | 0.187 ± 0.0297 E-score |
| AGAGATCT | 0.198 ± 0.0724 E-score |
| AGGATAAA | 0.16 ± 0.041 E-score |
| GTATATAA | 0.245 ± 0.0101 E-score |
| GATCAGGA | 0.339 ± 0.0411 E-score |
| CACAATAC | 0.31 ± 0.0105 E-score |
| ATACAGCA | 0.221 ± 0.0273 E-score |
| GGGTATAC | 0.416 ± 0.0059 E-score |
| CAATACTC | 0.297 ± 0.043 E-score |
| CGGCTCGA | 0.15 ± 0.146 E-score |
| ATACCTGA | 0.3668 ± 0.00206 E-score |
| ATCCTAAA | 0.184 ± 0.0231 E-score |
| ACACCTGT | 0.277 ± 0.00124 E-score |
| AGGTGTAC | 0.182 ± 0.0154 E-score |

| Sequence | binding signal |
| --- | --- |
| AATCCGGC | 0.228 ± 0.0229 E-score |
| AGTTGATA | 0.406 ± 0.0373 E-score |
| ACCCATCT | 0.204 ± 0.0603 E-score |
| ATATGGTA | 0.256 ± 0.011 E-score |
| GTATCTGA | 0.355 ± 0.00568 E-score |
| TATCCCCA | 0.35 ± 0.00527 E-score |
| ACCTATAT | 0.195 ± 0.0849 E-score |
| ATCATAAG | 0.286 ± 0.0333 E-score |
| CGTTGATA | 0.334 ± 0.0658 E-score |
| CCGCATCC | 0.159 ± 0.0829 E-score |
| ATCACAGC | 0.2757 ± 0.00158 E-score |
| ACCGTATA | 0.278 ± 0.0281 E-score |
| GAGAGATC | 0.286 ± 0.00645 E-score |
| GGATTATA | 0.362 ± 0.0571 E-score |
| GTGATCCA | 0.377 ± 0.0369 E-score |
| ATCGCATA | 0.287 ± 0.0238 E-score |
| TATCGGCA | 0.244 ± 0.0173 E-score |
| AATATCAC | 0.38 ± 0.0781 E-score |
| ATCTCGGC | 0.164 ± 0.0197 E-score |
| GTATCCGA | 0.426 ± 0.0105 E-score |
| CACACCAG | 0.156 ± 0.0892 E-score |
| CCCTGATA | 0.36 ± 0.00422 E-score |
| CGGATCCA | 0.406 ± 0.0429 E-score |
| ATATACCG | 0.393 ± 0.00521 E-score |
| AAGAGATA | 0.235 ± 0.141 E-score |

| Sequence | binding signal |
| --- | --- |
| ATGTATCG | 0.38 ± 0.0144 E-score |
| CAGACACC | 0.291 ± 0.0577 E-score |
| GAAGACAC | 0.21 ± 0.0292 E-score |
| GCCTATCA | 0.289 ± 0.00848 E-score |
| AGAGTATC | 0.465 ± 0.0179 E-score |
| CGCTATCA | 0.34 ± 0.0391 E-score |
| TATCGCGA | 0.395 ± 0.0175 E-score |
| AATATCTG | 0.188 ± 0.0693 E-score |
| CCATATAC | 0.29 ± 0.00643 E-score |
| CAATCCCG | 0.155 ± 0.0636 E-score |
| GGATAGCC | 0.3501 ± 0.00233 E-score |
| GATAATAC | 0.406 ± 0.0398 E-score |
| ATCCCGAA | 0.252 ± 0.0478 E-score |
| ATCTCCCA | 0.238 ± 0.0314 E-score |
| CTTATCCC | 0.235 ± 0.0469 E-score |
| TCGGATCA | 0.4385 ± 0.00286 E-score |
| AATATACC | 0.32 ± 0.0474 E-score |
| AACGGATC | 0.376 ± 0.0111 E-score |
| GACGTATC | 0.42 ± 0.0354 E-score |
| ATACTATC | 0.401 ± 0.0105 E-score |
| TACCCCAA | 0.174 ± 0.0539 E-score |
| AGCGTATA | 0.233 ± 0.0627 E-score |
| CTCCATCA | 0.157 ± 0.0276 E-score |
| GGATCGAC | 0.297 ± 0.113 E-score |
| ATCTCCAC | 0.204 ± 0.00599 E-score |

| Sequence | binding signal |
| --- | --- |
| ATAGGATA | 0.415 ± 0.0252 E-score |
| AAATCCGG | 0.244 ± 0.0271 E-score |
| ACCGCTAT | 0.216 ± 0.0322 E-score |
| CAATATCG | 0.296 ± 0.0508 E-score |
| CCCTCTCA | 0.17 ± 0.048 E-score |
| CCAGATAC | 0.409 ± 0.0168 E-score |
| GATCATGC | 0.242 ± 0.0641 E-score |
| ATCCATGA | 0.273 ± 0.0349 E-score |
| GGCAGATA | 0.216 ± 0.0469 E-score |
| ATGAGATA | 0.262 ± 0.0851 E-score |
| CCCGATCA | 0.347 ± 0.0408 E-score |
| ACGCATAT | 0.233 ± 0.00465 E-score |
| CGATATAA | 0.243 ± 0.0501 E-score |
| CATATCCC | 0.352 ± 0.0303 E-score |
| CCCCATCA | 0.152 ± 0.0305 E-score |
| TACATATA | 0.254 ± 0.00881 E-score |
| GAGATCTC | 0.292 ± 0.0824 E-score |
| CGATCGGA | 0.24 ± 0.0149 E-score |
| CACGATCC | 0.342 ± 0.0744 E-score |
| AACACCGA | 0.228 ± 0.0289 E-score |
| CCGGATTC | 0.249 ± 0.0385 E-score |
| ATCATCCG | 0.348 ± 0.0124 E-score |
| CCAGGAGA | 0.158 ± 0.0169 E-score |
| TGATGCCA | 0.152 ± 0.025 E-score |
| AGGTGATA | 0.418 ± 0.0434 E-score |

| Sequence | binding signal |
| --- | --- |
| CGATCGGC | 0.1802 ± 0.00119 E-score |
| CCGATCAC | 0.346 ± 0.0289 E-score |
| ATACTCTG | 0.354 ± 0.0279 E-score |
| ACACCGTC | 0.262 ± 0.00999 E-score |
| AGATAGTA | 0.24 ± 0.0305 E-score |
| AAACCCAT | 0.169 ± 0.00646 E-score |
| TAAGATCA | 0.293 ± 0.0543 E-score |
| ATCTCTTG | 0.224 ± 0.039 E-score |
| CTGATACA | 0.404 ± 0.00574 E-score |
| CATGACAC | 0.35 ± 0.0169 E-score |
| CCGATATC | 0.457 ± 0.0156 E-score |
| CGAGATAC | 0.381 ± 0.00544 E-score |
| CGTCTCAA | 0.286 ± 0.0622 E-score |
| AGAACATA | 0.152 ± 0.0261 E-score |
| TAATGATA | 0.36 ± 0.0576 E-score |
| GGGGATCA | 0.4469 ± 0.0011 E-score |
| CGTATGAA | 0.15 ± 0.0134 E-score |
| GGGATAGA | 0.256 ± 0.0216 E-score |
| GTATCATA | 0.471 ± 0.013 E-score |
| GATCAAAA | 0.234 ± 0.0678 E-score |
| TGGATCCA | 0.295 ± 0.0443 E-score |
| GCATACCC | 0.289 ± 0.0463 E-score |
| ATCCTGAC | 0.228 ± 0.00948 E-score |
| ACTACCTA | 0.157 ± 0.0187 E-score |
| CTATTATC | 0.189 ± 0.0626 E-score |

| Sequence | binding signal |
| --- | --- |
| ATATCTTG | 0.271 ± 0.0944 E-score |
| CAGGATCA | 0.386 ± 0.00253 E-score |
| AATCGGAT | 0.253 ± 0.0252 E-score |
| TGATATCA | 0.48 ± 0.0111 E-score |
| ATCGATCC | 0.389 ± 0.0532 E-score |
| AGATGATC | 0.38 ± 0.0348 E-score |
| GATATTCC | 0.376 ± 0.0303 E-score |
| AGGGTAAT | 0.205 ± 0.0122 E-score |
| AATATCGC | 0.299 ± 0.0725 E-score |
| TATGATCA | 0.25 ± 0.0234 E-score |
| AGTGATAG | 0.32 ± 0.0815 E-score |
| AAAAGGAT | 0.163 ± 0.102 E-score |
| ATACGCTG | 0.268 ± 0.0386 E-score |
| CCCAGATA | 0.302 ± 0.0141 E-score |
| AATATGTG | 0.197 ± 0.0339 E-score |
| AAGCCGGA | 0.159 ± 0.0672 E-score |
| ACCTGATA | 0.401 ± 0.0362 E-score |
| ATACGGAG | 0.193 ± 0.0505 E-score |
| ACTATCAA | 0.253 ± 0.0636 E-score |
| ATCAAGAT | 0.209 ± 0.0291 E-score |
| CAGGATCC | 0.354 ± 0.0257 E-score |
| CATATCGG | 0.401 ± 0.0215 E-score |
